Results taken from PubChem BioAssay (EPA / NIEHS).
Several values for one entry are separate records, joined by “and”; a condition that tells them apart may be missing. Equal values may be shown once. Some structures have more than one record in an assay (separate samples or runs), and their calls can disagree. Activity calls are given as the source filed them. Rule for the calls: active = hit-call score of the fitted dose curve at least 0.9, where 1 is the maximum; inactive = score below 0.9.

Test: BSK_LPS_SRB: Viability Assessment in the BioMAP Diversity Plus: LPS Assay (AID 2283079);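 note: fitted in both directions against DMSO so loss or gain of signal counts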
Conditions: primary human HUVEC with PBMC
Protocol: BSK_LPS is a cell-based, multiplexed-readout assay that uses umbilical vein endothelium and peripheral blood mononuclear cells, a human vascular primary cell co-culture, with measurements taken at 24 hours after chemical dosing in a 96-well plate.BSK_LPS_SRB is an assay component measured in the BSK_LPS assay. It measures 0.1% sulforhodamine related to cell death using Sulforhodamine staining technology.Data from the assay component BSK_LPS_SRB was analyzed into 1 assay endpoint. This assay endpoint, BSK_LPS_SRB, was analyzed with bidirectional fitting relative to DMSO as the negative control and baseline of activity. Using a type of viability reporter, gain or loss-of-signal activity can be used to understand changes in the signaling. Furthermore, this assay endpoint can be referred to as a primary readout, because this assay has produced multiple assay endpoints where this one serves a signaling function. To generalize the intended target to other relatable targets, this assay endpoint is annotated to the cell morphology intended target family, where the subfamily is cell conformation.
The levels of cell surface (or secreted, indicated by the prefix "s") biomarker endpoints were measured by ELISA. Overt cytotoxicity to cells in confluent adherent cultures (all systems other than the BT system) was assessed by measuring total protein levels using sulforhodamine B (SRB) staining in parallel cultures at the time of biomarker measurements, indicated as SRB endpoints. For proliferation assays for adherent cell types, individual cell types are cultured at sub-confluence and relative cell numbers quantified by SRB staining at time points optimized for each system (48 h: 3C and CASM3C systems; 72 h: BT and HDF3CGF systems; 96 h: SAg system). SRB was performed by staining cells with 0.1% SRB after fixation with 10% TCA and reading wells at 560 nm.Viability and proliferation of PBMC (T cells) was quantified by Alamar Blue reduction for the SAg and BT systems. For PBMC viability (referred to as PBMC Cytotoxicity within the assay endpoint names), cells were plated (75,000/well in a 96-well plate) and then chemical samples added for 1 h before addition of activators, SEB and TSST-1 (20 ng/mL final concentration each). Cells were incubated for 90 h. Then, Alamar Blue (20 uL/well) (Invitrogen, Cat DAL1100) was added for 6 h, and the plates were read with a fluorescence microplate reader at 546/580 nm (excitation/emission). For PBMC proliferation, cells were plated and activated as above but incubated for only 16 h prior to addition of Alamar Blue. Plates were read after 6 h.

SMILES	AC50	outcome
c1ccc(Sc2ccccc2)cc1	32.2 µM (active)	
O=C1OC2(c3ccc(O)cc3Oc3cc(O)ccc32)c2ccccc21		inactive
O=C(O)C(F)(F)C(F)(F)C(F)(F)C(F)(F)C(F)(F)C(F)(F)C(F)(F)C(F)F		inactive
Nc1ccc(N)c([N+](=O)[O-])c1		inactive
C=C1CC/C=C(\C)CC[C@@H]2[C@@H]1CC2(C)C	36.3 µM (active)	
c1ccc2c(c1)-c1ccc3ccc4cccc5cc-2c1c3c45		inactive
COC(=O)c1ccc(C(=O)OC)cc1		inactive
CCCCCCCCCC(=O)OCC		inactive
C=CC(=O)OCC(CO)(COC(=O)C=C)COC(=O)C=C	0.749 µM (active)	
CC(C)(CO)CO		inactive
CC(C)Cc1ccc(C(C)C(=O)O)cc1 (stereo not given)		inactive
CCOC(=O)CCCCCCCCC(=O)OCC		inactive
CCCO[Si](OCCC)(OCCC)OCCC		inactive
CCCCCCCC1CCCC1=O (stereo not given)		inactive
O=C(c1ccc(OCCN2CCCCC2)cc1)c1c(-c2ccc(O)cc2)sc2cc(O)ccc12	26.7 µM (active)	
CC1=CC(C)C(C=O)C(C)C1 (stereo not given) (tested in a mixture with another compound)		inactive
CCC(=O)OCC=Cc1ccccc1		inactive
CC/C(=C(\c1ccccc1)c1ccc(OCCN(C)C)cc1)c1ccccc1	9.77 µM (active) and 10.4 µM (active)	
C=C(C)C(=O)OCCC(F)(F)C(F)(F)C(F)(F)C(F)(F)C(F)(F)C(F)(F)C(F)(F)C(F)(F)F		inactive
CC1(C)[C@H](C=C(Cl)Cl)[C@H]1C(=O)OCc1cccc(Oc2ccccc2)c1		inactive

SMILES	AC50	outcome
NC(=O)c1c(Cl)cccc1Cl		inactive
c1ccc(OCCOc2ccccc2)cc1		inactive
CC=CC(=O)C1=C(C)C=CCC1(C)C		inactive
CC(=O)OC(C)(C)C1CC=C(C)CC1 (stereo not given)		inactive
CC(=O)OCC=C(C)CCC=C(C)CCC=C(C)C		inactive
CCCCOCCOCCO		inactive
OCCN1CCOCC1		inactive
C#C[C@]1(O)CC[C@H]2[C@@H]3CCc4cc(O)ccc4[C@H]3CC[C@@]21C	9.58 µM (active)	
CC(=O)c1ccc(C)cc1		inactive
CC(C)(C)c1cccc(O)c1		inactive
CC(=O)CCC=C(C)CCC=C(C)C		inactive
O=C(O)C(F)(F)OC(F)(F)C(F)(F)OC(F)(F)C(F)(F)C(F)(F)C(F)(F)F	51 µM (active)	inactive
C=C(F)C(=O)OC(C(F)(F)F)C(F)(F)F		inactive
CC(C)CCCC(C)(C)O		inactive
O=S(=O)(O)C(F)(F)C(F)(F)OC(F)(F)C(F)(F)F		inactive
CCOC(=O)C=Cc1ccccc1		inactive
CCCCCCCCCCCCS	20 µM (active)	
CCCCN(CCO)CCO		inactive
O=S1(=O)CC(Cl)(Cl)C(Cl)(Cl)C1	5.01 µM (active)	
